# HT1080-NT tox = qHTS for induction of synthetic lethality in tumor cells producing 2HG: qHTS for the HT-1080-NT fibrosarcoma cell line | HT-1080-NT fibrosarcoma viability, CellTiter-Glo ATP luminescence, 48 h | Potency, µM (top dose mostly 46.1 µM), for inactives: top-dose activity, negative = less viability, actives largely listed as cytotoxic | 360,000 tested, 1.6% active | AID 686970, 2013;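 also: NT is the 2HG producing partner of a matched IDH1 knockdown line; potency is read from the fitted curve at half-maximal effect; 0% = DMSO-treated cells and -100% = media-only wells without cells; nearly all actives have a fitted effect of over 55% in size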
#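 HT-1080-NT fibrosarcoma cells (2HG-overproducing), 750 cells/well in RPMI with 5% FBS, dosed after 2 h and incubated 48 h at 37C. CellTiter-Glo luminescence normalized to DMSO and no-cell wells; concentration-response curves fitted and classed.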
# HT1080 IDH1KD tx = qHTS for induction of synthetic lethality in tumor cells producing 2HG: qHTS for the HT-1080-IDH1KD cell line. HT-1080 IDH1 knockdown viability, ATP luminescence, 48 h. Potency, µM (series often up to 46.1 µM), for inactives: at the top dose activity, negative = toxicity, most hits filed as cytotoxic. 360,000 tested, 2% active. AID 686971, 2013;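 also: potency is read from the fitted curve at half-maximal effect; 0% = DMSO wells and -100% = cell-free medium wells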
#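 % activity derives from luminescence (CellTiter-Glo), normalised to DMSO and no-cell wells. HT-1080-IDH1KD cells, 750/well, had 48 h compound exposure at 37 °C.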
# IL-1B inflam inh = qHTS for Inhibitors of Inflammasome Signaling: IL-1-beta AlphaLISA Primary Screen; 360,000 tested, 4.7% active; THP-1 LPS/ATP IL-1B secretion, AlphaLISA, 16 h; active compounds read low; activity change, % at 57.5 µM; AID 743279, 2014; in the data active = activity change below about -50%; inconclusive = mostly about -30% to -49%
#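 Secreted IL-1B measured by AlphaLISA bead assay after 16 h compound exposure of THP-1 cells; compounds (final up to 57.5 uM) added 1 h before LPS (250 ng/mL) and ATP (1.25 mM) stimulation; lower signal means less secretion.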
# 12-LOX inh = Primary qHTS assay for inhibitors of human arachidonate 12S-lipoxygenase (ALOX12): Round 2; purified 12hLO, xylenol orange hydroperoxide absorbance; Potency, µM (series often up to 108 µM), for inactives: at the top dose activity change, negative = inhibition, most hits filed as inhibitors; 580,000 tested, 1.1% active; AID 1671190, 2021; also: potency is read from the fitted curve at half-maximal effect
# Target sequence (P18054 whole entry, looked up): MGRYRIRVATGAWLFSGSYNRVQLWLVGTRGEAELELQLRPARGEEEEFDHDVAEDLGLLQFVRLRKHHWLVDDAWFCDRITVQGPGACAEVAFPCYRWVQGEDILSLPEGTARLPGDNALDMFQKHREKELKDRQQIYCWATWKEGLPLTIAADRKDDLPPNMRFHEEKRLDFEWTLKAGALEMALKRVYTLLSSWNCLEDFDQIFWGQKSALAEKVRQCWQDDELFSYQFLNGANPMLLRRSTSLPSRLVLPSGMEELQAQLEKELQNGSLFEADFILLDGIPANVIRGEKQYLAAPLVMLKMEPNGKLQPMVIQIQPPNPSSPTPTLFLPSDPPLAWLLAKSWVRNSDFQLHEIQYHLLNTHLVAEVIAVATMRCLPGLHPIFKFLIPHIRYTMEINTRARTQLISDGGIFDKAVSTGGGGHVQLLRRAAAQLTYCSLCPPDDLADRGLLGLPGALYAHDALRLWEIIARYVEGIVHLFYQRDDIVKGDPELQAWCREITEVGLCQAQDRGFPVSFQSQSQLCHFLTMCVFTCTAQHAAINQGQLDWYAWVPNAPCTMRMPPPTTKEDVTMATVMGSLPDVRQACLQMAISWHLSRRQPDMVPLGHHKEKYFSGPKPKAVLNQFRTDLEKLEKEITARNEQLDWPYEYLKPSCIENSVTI
#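 Hydroperoxide product was detected by ferrous iron/xylenol orange as the 573 to 405 nm absorbance ratio. Arachidonic acid at 40 uM (final) was turned over for 30 min at room temperature by 150 nM human 12hLO, pH 7.0 Hepes buffer, after 15 min compound preincubation.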
# DT40 TDP1 CPT = qHTS for Inhibitors of human tyrosyl-DNA phosphodiesterase 1 (TDP1): qHTS in cells in presence of CPT | chicken DT40 Tdp1-/-;hTDP1 cells + 20 nM CPT, ATP luminescence, 48 h | Potency, µM (doses to about 46.2 µM), for inactives: top-dose activity change, negative = growth inhibition, most hits filed as inhibitors | 420,000 tested, 12% active; also: potency is read from the fitted curve at half-maximal effect; nearly all actives have a fitted effect of over 55% in size
#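 Chicken DT40 Tdp1-/- cells stably complemented with human TDP1 were seeded at 400 cells/well in medium containing 20 nM camptothecin, exposed to pin-transferred compounds, and grown at 37 °C for at least 48 hr. Viability was read as ATP luminescence.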
# TDP1 cell noCPT = qHTS for Inhibitors of human tyrosyl-DNA phosphodiesterase 1 (TDP1): qHTS in cells in absence of CPT | Potency, µM (series often up to 46.2 µM), for inactives: top-dose activity change, negative = growth inhibition, usual class: inhibitors | 420,000 tested, 15% active | DT40 Tdp1-/- hTDP1 cells, no CPT, ATP luminescence, 48 h; also: potency is read from the fitted curve at half-maximal effect; nearly all actives have a fitted effect of over 55% in size
#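 No-CPT arm: Tdp1-/-;hTDP1 DT40 cells (400/well) plus compounds, incubated ≥48 hr at 37 °C. Readout CellTiter-Glo luminescence.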
# The depositor's hits bear a star; ? = inconclusive; / = no result shown; [ ] = remark or other dose. The full list was thinned out, with hits kept by preference. Unless noted, calls follow the shape of the dose curve; as a rule, active = well fitted curve in the direction sought with a large enough effect; inconclusive = small, poorly fitted or top-dose-only effect, or another doubt; inactive = no such curve, though single readings can be large; an effect the other way counts as inactive or inconclusive. Unless noted, % is scaled to controls: 0 for no effect and ±100 for the full control effect.
SMILES,HT1080-NT tox,HT1080 IDH1KD tx,IL-1B inflam inh,12-LOX inh,DT40 TDP1 CPT,TDP1 cell noCPT
O=C1CCSC2(C(=O)N(Cc3ccc(F)cc3)c3ccccc32)N1c1ccccc1 (configuration not stated),/,/,/,-5.8%,7.31µM*,8.2µM*
O=C(c1cnn2c1NC(=C1CC1)C=C2C(F)F)N1CCc2ccccc21,/,/,/,/,11.2µM*,11.2µM*
CC(=O)N1c2ccc(S(=O)(=O)N(C)CC(=O)NCCc3ccc(Cl)cc3)cc2CC1C (configuration not stated),/,/,/,4.6%,/,/
CC1(C(=O)Nc2ccc3c(c2)OCCO3)CCN1C(=O)C/C=C/c1ccccc1 (configuration not stated),22.9%,12.2%,-5.9,7.1%,29.1µM*,?
Cc1ccc(C)c(CC(=O)N2CCCCC2c2cc(C(=O)Nc3ccc(F)c(Cl)c3)no2)c1 (configuration not stated),?,-29.0%,-15.8,8.8%,20.6µM*,23.1µM*
Cc1csc(SCC(=O)Nc2sc3c(c2C#N)CCC3)n1,-2.8%,-23.7%,7.8,347.9%,?,?
O=C(CSc1nc(-c2ccco2)cc(C(F)(F)F)n1)Nc1cccnc1,?,?,21.5,10.0%,?,20.6µM*
Cc1cc(C(F)(F)F)nn1CC(=O)N1CC[C@H](CO)[C@H](NC(=O)C2CC2)C1,/,/,/,15.1%,/,/
COc1ccc(NCc2nnc(SCC(=O)NCc3ccccc3)n2-c2ccccc2OC)cc1,3.1%,2.7%,6.6,352.2%,5.8%,-6.4%
Cc1cc(OCC(=O)Nc2ccc(CN3CCOCC3)cc2)ccc1Cl,-2.5%,-8.8%,-51.4*,11.3%,-73.7%,?
CC(C)c1noc([C@@H]2Cc3nc[nH]c3CN2C(=O)Nc2ccc(Cl)cc2)n1,/,/,/,46.7%[176 µM],/,/
O=C(/C=C/c1ccccc1)NC(=S)NNC(=O)c1ccco1,-15.2%,-8.1%,63.4,220.2%,?,20.6µM*
O=C(Nc1ccc(Cl)c(C(F)(F)F)c1)C1Cc2c(-c3ccc4c(c3)OCO4)ccnc2O1 (configuration not stated),?,20.6µM*,-2.6,-23.4%,23.1µM*,?
COc1ccc(-n2nc(C(=O)NCC(=O)N3CCN(c4ccccn4)CC3)c3ccccc3c2=O)cc1Cl,12.6%,-1.8%,7.0,0.5%,11.6µM*,11.6µM*
CCOc1ccccc1N1CC(C(=O)NCCC2=CCCCC2)CC1=O (configuration not stated),-0.2%,-2.9%,-18.1,-16.2%,?,-29.3%
COc1cccc2sc3cc(NCCCN4CCOCC4)ccc3c(=O)c12,2.6%,9.0%,-60.5*,-16.7%,?,?
CCOC(C)C(=O)NCCc1cccs1 (configuration not stated),/,/,/,-2.4%,/,/
Cc1c(C(=O)OCc2ccccc2)sc(=S)n1C,/,/,/,2.4%,/,/
CCN(CC)CCCNc1nc2cc(OC)c(OC)cc2c2nc(-c3cccnc3)nn12,-2.8%,-1.0%,-90.2*,24.4%,14.6µM*,13µM*
CC(C)(CO)Nc1nc(N2CCCC2)nc(N2CCCC2)n1,-2.6%,10.9%,14.5,2.1%,?,20.6µM*
CC(=O)c1ccc(NC(=O)C(C)SC2CCCC2)cc1 (configuration not stated),/,/,/,8.3%,/,/
CC(=O)C1=C(O)C(=O)N(CCc2c[nH]c3ccccc23)C1c1ccc(O)cc1 (configuration not stated),-0.3%,-0.5%,44.3,8.91µM*,18.2%,-5.9%
N=c1c2c(ncn1CCCO)Oc1ccc3ccccc3c1C2c1ccccc1 (configuration not stated),?,?,-56.0*,?,?,?
O=C(c1cc(-c2ccncc2)nc2ccccc12)N1CCN(S(=O)(=O)/C=C/c2ccccc2)CC1,-7.5%,-3.0%,?,5.4%,?,18.4µM*
COc1ccc2c(c1)CCc1c(C(=O)NCc3ccc(F)cc3)noc1-2,10.7%,8.8%,-14.5,8.1%,5.7%,-35.7%
SMILES,HT1080-NT tox,HT1080 IDH1KD tx,IL-1B inflam inh,12-LOX inh,DT40 TDP1 CPT,TDP1 cell noCPT
CCn1c(CNc2ccc(Cl)cc2)nnc1SCc1ccccc1,-4.9%,-12.2%,-76.4*,-24.4%,?,?
CC1(C(=O)NS(=O)(=O)Cc2ccccc2C(F)(F)F)CCN1C(=O)c1ccccc1 (configuration not stated),-3.3%,13.2%,25.7,-7.5%,-29.5%,-6.6%
CCOc1ccc(C2Nc3c(C)cccc3-c3cc(C)nn32)cc1 (configuration not stated),/,/,/,-11.0%,20.6µM*,?
CN(CC(=O)Nc1ccc(S(=O)(=O)N2CCCC2)cc1)CC(=O)Nc1cccc(F)c1,-0.3%,-16.3%,-17.1,-8.4%,18.4µM*,23.1µM*
Cc1cccc(C2CC(=O)NC3=C2C(=O)CC(C)(C)C3)c1 (configuration not stated),/,/,/,11.8%,/,/
Cc1cc(Cl)ccc1NC(=S)NCc1ccccc1,-3.5%,-5.4%,-6.9,?,?,?
O=C(Cc1ccc(Cl)cc1)Nc1cccc(S(=O)(=O)N2CCCCC2)c1,-0.2%,-10.1%,-11.9,-6.1%,?,20.6µM*
CC1(C(=O)NCCc2c[nH]c3ccccc23)CCN1Cc1ccccc1OC(F)F (configuration not stated),23.1µM*,?,-20.4,-18.6%,18.4µM*,?
CC(C)n1c(=S)[nH]c2c1c(=O)[nH]c(=O)n2C,8.8%,16.8%,11.1,5.01µM*,-24.1%,-6.8%
COc1ccc(-c2cc(C(F)(F)F)nc(SCC(=O)Nc3sc4c(c3C#N)CCC4)n2)cc1,16.7%,-1.9%,-7.6,?,?,5.8µM*
Cc1ccc(NC(=O)Nc2cc3c(cc2Oc2ccccc2)n(C)c(=O)n3C)cc1F,/,/,/,0.4%,/,/
COc1ncccc1CNC[C@H]1Cn2c(-c3ccc(F)cc3)cnc2CO1,/,/,/,45.6%[176 µM],/,/
COc1ccc(Cn2c(C3CC3)nc3ccc(NC(C)=O)cc3c2=O)cc1,-13.3%,-21.0%,-17.9,-0.2%,-6.4%,-25.9%
CNc1ccc(-c2cccc([N+](=O)[O-])c2)cn1,0.1%,0.9%,-7.8,-9.3%,?,?
Cc1ccc(-n2c(SCc3ccccc3F)nc3[nH]ncc3c2=O)cc1Cl,/,/,/,?,20.6µM*,14.6µM*
